# Measurements from the supplement of paper PMC9262897, “Low-cost anti-mycobacterial drug discovery using engineered E. coli” (Nature Communications, 2022).
# Structures can show the parent of a compound that is named as a salt. ± gives the standard deviation of the averaged measurements.
# Test system: E. coli TESEC Mtb Alr
# Assay: growth (OD600 after 10 h); higher = more growth (less inhibition)
# Details: compound 0.1 mM
# Method: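 TESEC Mtb Alr E. coli, or the Alr+ wild-type control, in 384-well plates with Prestwick library compounds at 0.1 mM and 1% DMSO, across arabinose induction levels of 1E3 to 1E7 nM. Growth is read as OD600 after 10 h at 37 °C in triplicate biological replicates.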
# [1] = arabinose 1000 nM, raw OD600 reference: median of DMSO wells 0.294, cell-free background 0.041
# [2] = arabinose 10000 nM, raw OD600 reference: median of DMSO wells 0.264, cell-free background 0.041
# [3] = arabinose 100000 nM, raw OD600 reference: median of DMSO wells 0.201, cell-free background 0.041
# [4] = arabinose 1000000 nM, raw OD600 reference: median of DMSO wells 0.193, cell-free background 0.041
# [5] = arabinose 10000000 nM, raw OD600 reference: median of DMSO wells 0.146, cell-free background 0.041
SMILES,growth [1],growth [2],growth [3],growth [4],growth [5]
CCN(CC)CCOCCOC(=O)C1(c2ccccc2)CCCC1 [Carbetapentane citrate],0.275 ± 0.015,0.249 ± 0.0094,0.191 ± 0.03,0.133 ± 0.004,0.161 ± 0.0033
CCCNC(C)C(=O)Nc1ccccc1C (stereo not given) [Prilocaine hydrochloride],0.275 ± 0.011,0.264 ± 0.0046,0.1867 ± 0.0018,0.167 ± 0.0054,0.136 ± 0.0076
COc1c(O[C@@H]2O[C@H](CO)[C@@H](O)[C@H](O)[C@H]2O)cc2c(c1OC)-c1ccc(SC)c(=O)cc1[C@@H](NC(C)=O)CC2 [Thiocolchicoside],0.307 ± 0.0068,0.275 ± 0.0073,0.229 ± 0.023,0.186 ± 0.0019,0.149 ± 0.0088
CC(=O)Oc1ccccc1C(=O)O [Acetylsalicylic acid],0.2936 ± 0.0015,0.292 ± 0.014,0.202 ± 0.019,0.19 ± 0.01,0.147 ± 0.0031
O=C(COc1ccc(Cl)cc1)N1CCN(Cc2ccc3c(c2)OCO3)CC1 [Fipexide hydrochloride],0.146 ± 0.0033,0.138 ± 0.0033,0.154 ± 0.0017,0.0771 ± 0.0022,0.144 ± 0.0034
CC=C(C)C(=O)OC1C(OC(C)=O)C2(CO)C(O)CC3(C)C(=CCC4C5(C)CCC(OC6OC(C(=O)O)C(OC7OC(CO)C(O)C(O)C7O)C(O)C6OC6OC(CO)C(O)C(O)C6O)C(C)(CO)C5CCC43C)C2CC1(C)C (stereo not drawn) [Beta-Escin],0.333 ± 0.0081,0.24 ± 0.0056,0.366 ± 0.011,0.151 ± 0.0075,0.226 ± 0.01
CC(=O)Oc1cccc2c1C(=O)c1c(OC(C)=O)cc(C(=O)O)cc1C2=O [Diacerein],0.136 ± 0.011,0.161 ± 0.0033,0.0638 ± 0.0022,0.0904 ± 0.0041,0.0642 ± 0.005
CN1CCN(CC(=O)N2c3ccccc3C(=O)Nc3cccnc32)CC1 [Pirenzepine dihydrochloride],0.269 ± 0.049,0.268 ± 0.013,0.193 ± 0.0071,0.177 ± 0.0037,0.148 ± 0.0028
